Out of some 85,000 compounds screened, about 440 (0.52%) showed an effect of 50% or more. Shown is part of a subset that was picked to be rich in strong results.
Assay: In vitro enzyme assay to detect hydrolysis of chlorophenol red-beta-D-[…] directly proportional to the number of Toxoplasma stably expressing beta-galactosidase
Assay type: functional, organism-based, Toxoplasma gondii
Design: scale not given: in the data most compounds retested in dose-response had high values

| SMILES | Percent Effect (50 µM) | Percent Effect (10 µM) |
| --- | --- | --- |
| Cc1oc(-c2ccccc2F)nc1C(=O)N(C)C | -3.464% |  |
| Cn1cc(N2CC3(CCN(Cc4nccs4)CC3)OCC2=O)cn1.O=C(O)C(F)(F)F |  | 66.73% |
| NC1CCN(Cc2ccccc2)C1=O (stereo not drawn) | 57.3% |  |
| CC(C)CC(=O)N1CC[C@H]2N(C)CC[C@@]2(C(=O)Nc2ccccc2)CC1.O=C(O)C(F)(F)F |  | 95.11% |
| Cc1nn(C)cc1C(C)NC(=O)CNc1ccccc1 (stereo not drawn) | -0.7115% |  |
| Cc1cc(NCCCOC(C)C)c2nncn2n1 |  | 73.87% |
| O=C(Nc1cccc(F)c1)NC1CCN(Cc2ccncc2)CC1 |  | 6.4% |
| O=C(Nc1nccs1)c1csc(NC2CCCC2)n1 |  | 94.63% |
| Cc1cccc(OCCCN2CCC(N(C)Cc3noc(C)n3)C2)c1 (stereo not drawn) |  | 19.53% |
| O=C(C(O)c1ccccc1)N(CCO)Cc1ccsc1 (stereo not drawn) | 11.77% |  |
| CC(=O)c1c(C)nn(CC(=O)Nc2ccc(Br)cc2)c1C |  | 96.91% |
| CN1Cc2cc(O)ccc2C1=O | 4.771% |  |
| Cc1cccc(OCc2ccc(C(=O)N3N=CCC3(O)C(F)(F)F)o2)c1 (stereo not drawn) |  | 93.63% |
| Cc1ccc(F)c(NC(=O)N2CCOCC2CO)c1 (stereo not drawn) | 2.099% |  |
| COc1c(C(=O)NCc2cccnc2)nnn1Cc1ccc(C)cc1 |  | 3.825% |
| CC(C)Cc1cc(C(=O)N(C)Cc2cnccn2)on1 | 13.67% |  |
| CCCS(=O)(=O)N1CCC(NC(=O)c2cc3ccccc3s2)CC1 |  | 4.884% |
| CN(C)C(=O)C1OCCc2ccccc21 (stereo not drawn) | -9.561% |  |
| COc1ccc(NC(=O)Cn2nc(C)c(C)cc2=O)cc1 |  | -1.054% |
| CCNC(=O)N1CCNCC1 | 13.83% |  |
| CC[C@H](C)[C@H](N)C(=O)NCCc1noc(CO)n1 | 11.28% |  |
| Clc1cnn(CCN2CCN(C3CCNC3)CC2)c1 (stereo not drawn) | 12.09% |  |
| Nc1ccnn1Cc1ccccn1 | -24.54% |  |
| Cn1cc(C(=O)NCCc2noc(C3CC3)n2)cn1 | -7.141% |  |

| SMILES | Percent Effect (50 µM) | Percent Effect (10 µM) |
| --- | --- | --- |
| CC(C)(C)CCOc1cnccc1CN | 14.78% |  |
| CCn1nc(C)c2nnn(CC(=O)Nc3cccc(F)c3)c(=O)c21 |  | -2.626% |
| Cc1c(C(=O)N2CCC(C(O)c3ccc(Cl)cc3)CC2)cnn1C (stereo not drawn) |  | -2.382% |
| CNc1nc(C(=O)N[C@@H]2CC[C@@H](N)C2)cs1 | 18.65% |  |
| CNC(C)(C)c1ccc2c(c1)OCO2 | -13.39% |  |
| O=C(Nc1cnccn1)c1ccc(F)cn1 | 3.391% |  |
| NCC1Cc2cc(Oc3cc(F)c(CN4CCCC4)c(F)c3)ccc2O1 (stereo not drawn) |  | 54.73% |
| COc1ncccc1CNC(=O)NC1CCS(=O)(=O)C1 (stereo not drawn) | -1.32% |  |
| CC1(c2ccncc2)NC(=O)c2ccccc2N1 (stereo not drawn) | 11.28% |  |
| COc1ncccc1C(=O)NCC(=O)N1CCCC1 | -2.429% |  |
| NCc1ccc(N2CCS(=O)(=O)CC2)cc1 | 2.889% |  |
| O=C(N1CCCC(n2cncn2)C1)C1(c2cccc(F)c2)CC1 (stereo not drawn) |  | -9.535% |
| CS(=O)(=O)c1ccc(-c2cc(O)cc(CCC3CCCCN3)c2)cc1 (stereo not drawn) |  | 50.66% |
| CN(Cc1cnn(C)c1)C(=O)CN1CCCC(Cn2cncn2)C1 (stereo not drawn) |  | 96.23% |
| OC1CCN(c2ccnc(NCCc3ccccc3Cl)n2)C1 (stereo not drawn) |  | 73.82% |
| CCc1ccc(CN2CCCn3c(nc(Cn4ccnc4)cc3=O)C2)o1.O=C(O)C(F)(F)F.O=C(O)C(F)(F)F |  | 1.534% |
| CCN1CCCC1CNS(=O)(=O)CCCC#N (stereo not drawn) | -20.61% |  |
| Cc1cc(C(=O)N2CCN(c3nc4c(C)cccc4s3)CC2)no1 |  | 11.62% |
| NCc1cnn(-c2ccc(F)cc2)c1 | 4.484% |  |
| CCOCCNc1nc(-c2ccncc2)nc2c1CCNCC2 |  | -6.442% |
| COc1cc(CN)ccc1OCC(N)=O | 19.26% |  |
| O=C(NCc1nc(C2CC2)no1)Nc1nncs1 | 96.18% |  |
| OCc1nnc2n1N=C(c1ccc(Cl)cc1)CS2 | -7.844% |  |
| C1CC(C2CCOC2)CCN1 (stereo not drawn) | 0.8119% |  |

| SMILES | Percent Effect (50 µM) | Percent Effect (10 µM) |
| --- | --- | --- |
| C1CC(c2noc(C3CC3)n2)CN(CCOCC2CC2)C1 (stereo not drawn) |  | 10.99% |
| O=C(CN1CCn2ccnc2C1)Nc1ccc(Cl)cn1 | -8.564% |  |
| CCCNC(=O)C1CCCN1 (stereo not drawn) | 2.398% |  |
| O=C(NCCCN1CCOCC1)c1ccc(-n2ccc3ccccc32)s1 |  | 19.43% |
| CCc1cc(=O)[nH]c(-c2ccc(NCCc3ccc(O)cc3)nc2)n1 |  | 56.82% |
| COC(=O)c1cn(CC(=O)Nc2cccc(F)c2)nn1 | -28.09% |  |
| CC(=O)c1c(C)cccc1NCC(=O)N(C)C | -19.59% |  |
| NCc1ccc(-n2cc(Cl)cn2)cc1 | -34.41% |  |
| CC(=O)c1ccc2c(c1)CCC(=O)N2C | 4.842% |  |
| Cc1cc(F)ccc1N1CCC(N2C[C@@H](C)[C@@](C)(O)C2)CC1 |  | 24.01% |
| Cc1nc2cc(C3CCN(Cc4ccccc4F)C3)nn2c(O)c1C (stereo not drawn) |  | 15.76% |
| CN(Cc1noc(C2CC2)n1)C1CCN(Cc2ccccc2C#N)C1 (stereo not drawn) |  | 2.644% |
| COc1ccccc1-c1ccccc1CC1(C(=O)O)CCNCC1 |  | 8.204% |
| CCn1cc(CN(C)S(=O)(=O)c2ccc(Cl)cc2)cn1 |  | 4.304% |
| Cc1ccc(C(=O)NC2CCN(C(C)C)CC2)o1 | -16.97% |  |
| O=C(c1cnccn1)N1CCc2ncc(CN3CCOCC3)n2CC1 |  | -7.352% |
| Cc1nscc1C(=O)OCCC(=O)NC(C)C | -12.79% |  |
| CC(=O)Nc1nc(CC(=O)NCc2ccco2)cs1 | -28.1% |  |
| Cc1ccc(-c2cccc(N3CCC(NC4CCOCC4)CC3)c2)cc1 |  | 36.9% |
| CCn1cc(CN(C)S(=O)(=O)c2ccc(C(C)C)cc2)cn1 |  | 71.72% |
| Cc1n[nH]c(C)c1S(=O)(=O)N1CCC(N)CC1 | 2.469% |  |
| CO[C@H]1[C@@H]2CC[C@H]1CN(c1nc(C)nc3ccsc13)C2 |  | 70.73% |
| CC1C(=O)NCCN1C(=O)c1cc(-c2ccco2)on1 (stereo not drawn) | 0.5841% |  |
| Cc1nn(C)c2c(NCc3cccnc3)nc(C(C)C)nc12 |  | 25.8% |

| SMILES | Percent Effect (50 µM) | Percent Effect (10 µM) |
| --- | --- | --- |
| CCC(C)CS(=O)(=O)Nc1ccc(F)c(C(N)=O)c1 (stereo not drawn) | 12.83% |  |
| NCC(O)c1ccncc1 (stereo not drawn) | 1.266% |  |
| CCN1CCN(S(=O)(=O)c2c(F)cccc2F)CC1 | -8.353% |  |
| CCOc1ccccc1C(=O)N1CCC(N)CC1 | 9.165% |  |
| CCCn1c(N2CCCCC2)nc2c(C)nn(C)c2c1=O |  | 85.32% |
| COc1ccc(C(=O)NCCCOC(C)c2ccccc2)c(OC)c1 (stereo not drawn) |  | 61.13% |
| CN(C)C(=O)c1cc(-c2ccncc2)[nH]n1 |  | -7.126% |
| Cc1cccc(OCCc2noc(C3CNC3)n2)c1 | 82.99% |  |
| Cl.NC1CCc2nc(-c3cccnc3)nc(Nc3ccc(F)cc3)c2C1 (stereo not drawn) |  | 24.29% |
| COCC(=O)N1CCn2c(COc3cccnc3)cnc2C1C.O=C(O)C(F)(F)F (stereo not drawn) |  | 84.28% |
| O=C(c1cc(C2CC2)n[nH]1)N1CCC2(CCCO2)CC1 | 64.63% |  |
| CCCOc1ccccc1CCCNc1ncnc2oc(C)nc12 |  | 12.3% |
| Cc1[nH]/c(=N\C(=O)c2csc(NCC(C)C)n2)sc1C |  | 92.95% |
| O=C(c1cc(-c2cccs2)cs1)N1CCSCC1 |  | -31.67% |
| COCCC1(CN2CCC(C(N)=O)C2)CCC1 (stereo not drawn) | 68.22% |  |
| COCC1(C(=O)N2C[C@@H](N)C[C@H]2C(=O)NC(C)C)CC1 | -6.582% |  |
| O=C(O)C1CCCN1c1nc(-c2ccc(Cl)cc2)cc(C(F)(F)F)n1 (stereo not drawn) |  | 8.669% |
| COc1ccc(CN)c(F)c1 | 0.131% |  |
| COc1c(C(=O)NCc2cccnc2)nnn1Cc1ccccc1 |  | 61.62% |
| CC(C)CCN1CCN(C(=O)c2nccnc2N)CC1 | 0.2706% |  |
| CCc1nnc(Nc2cc(C)nc(C3CCN(c4ncccn4)C3)n2)s1 (stereo not drawn) |  | 8.527% |
| c1ccc(COCCc2noc(C3CNC3)n2)cc1 | 62.37% |  |
| CC(C)n1cc(S(=O)(=O)N2CCCCC2)cn1 |  | 1.913% |
| COc1ccccc1SC(C)C(=O)N1CCNC1=O (stereo not drawn) | 15.55% |  |

| SMILES | Percent Effect (50 µM) | Percent Effect (10 µM) |
| --- | --- | --- |
| OCCNCCNCc1ccc(-c2ccccc2)o1 | 1.266% |  |
| CC(CO)N(C)C(=O)c1cccc2cc[nH]c12 (stereo not drawn) | 3.789% |  |
| Cc1ccccc1CC(=O)N(C)C | -4.007% |  |
| CC(NC(=O)C1CCNCC1)c1cccc(F)c1 (stereo not drawn) | 17.33% |  |
| O=C(c1ccc(COc2ccccc2Cl)o1)N1N=CCC1(O)C(F)(F)F (stereo not drawn) |  | 45.92% |
| CCn1nc(C)c2ncnc(NCCCn3ccnc3)c21 |  | 9.36% |
| O=C(CN1CCCC(c2ccn[nH]2)C1)Nc1nc2c(s1)CCCC2 (stereo not drawn) |  | 31.73% |
| Cn1nccc1CCC(=O)NCCN1CCCC1 | 10.39% |  |
| CCCN1CCC(C(N)=O)CC1 | -22.14% |  |
| CCn1ccc(C(=O)NCc2ccco2)n1 | -13.38% |  |
| CC(C)(C)NCC(=O)Nc1ccc(Cl)cn1 | -9.06% |  |
| NC(=O)C1CN(c2ccc3cccc(Br)c3n2)CCO1 (stereo not drawn) | -8.237% |  |
| NCCCc1nc(-c2ccncc2)cs1 | -3.15% |  |
| CC(C)n1nc2c(cc1=O)CN(c1ncnc3ccccc13)CC2 |  | -24.89% |
| CCCOc1cccc(NCC(=O)N2CCNC2=O)c1 | 1.752% |  |
| N#Cc1cccc(NC(=O)NC2CCS(=O)(=O)C2)c1 (stereo not drawn) | 1.062% |  |
| Cc1ccc(C(=O)Nc2nc(C)no2)cc1 |  | 2.71% |
| Cc1cc(CN(C)C(=O)c2cnn(C)c2C)no1 | -0.6579% |  |
| CCN(CC(=O)NC)C(=O)C(C)SC (stereo not drawn) | 23.69% |  |
| COC(=O)c1ccc(NS(=O)(=O)c2cnc(NC(C)=O)s2)cc1 |  | 53.94% |
| Cc1cc(NC(=O)NCc2cccnc2OC2CCCC2)n(C)n1 |  | -3.087% |
| CO[C@H]1[C@@H]2CC[C@H]1CN(c1nc(C)nc3sccc13)C2 |  | 8.834% |

From ChEMBL document CHEMBL3988442, “University of Dundee, Small-Polar-MMV Screening Library” (2021)
